Screens as filed in PubChem.
DT40 TDP1 CPT – growth inhibition of DT40 Tdp1-/-;hTDP1 cells with camptothecin (screen for TDP1 inhibitors). chicken DT40 Tdp1-/-;hTDP1 cells + 20 nM CPT, ATP luminescence, 48 h. Potency, µM (top dose mostly 46.2 µM), for the others: at the top dose activity change, negative = growth inhibition, most hits filed as inhibitors. 420,000 tested, 12% active. AID 686979; note: % is set by controls: 0 for no effect and ±100 for the full control effect; nearly all actives have a fitted effect of over 55% in size
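Chicken DT40 Tdp1-/- cells complemented with human TDP1, 400 cells/well, exposed to compounds plus 20 nM camptothecin for at least 48 h at 37 C; viability read as ATP content by CellTiter-Glo luminescence.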
HT1080 IDH1KD tx – toxicity to HT-1080 IDH1 knockdown cells (counter line); HT-1080 IDH1 knockdown viability, ATP luminescence, 48 h; Potency, µM (highest dose often 46.1 µM), without a hit: top-dose activity, negative = toxicity, hits mostly cytotoxic; 360,000 tested, 2% active; AID 686971;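 note: 0% = DMSO wells and -100% = cell-free medium wells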
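Assay cells: HT-1080 with IDH1 knockdown, 750 per well, RPMI/5% FBS. Exposure: 48 h at 37 °C following 2 h pre-incubation. Read: CellTiter-Glo luminescence; fitted concentration-response, curve class assigned.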
TGFb inhibitor – inhibitors of TGF-b signaling; HepG2 CAGA-GFP TGF-b/SMAD3 reporter, GFP fluorescence, 18 h; TGF-beta stimulated, 500 pg/mL final; Potency, µM (doses to about 46.1 µM), for inactives: at the top dose activity, negative = inhibition, usual class: inhibitors; 410,000 tested, 1.2% active; AID 588855; note: % is set by controls: 0 for no effect and ±100 for the full control effect; nearly all actives have a fitted effect of over 65% in size
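Read-out: total well GFP (ex488/em500-530) summed from mean per-cell fluorescence. Cells: HEPG2 CAGA-GFP, 1% FBS DMEM, 18 h at 37 degrees C with 500 pg/mL final TGF-beta. Unstimulated wells served as the full-inhibition control; stimulated DMSO wells = 0%.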
HT1080NT lethal – kills 2HG-producing HT-1080-NT fibrosarcoma cells; HT-1080-NT fibrosarcoma viability, CellTiter-Glo ATP luminescence, 48 h; Potency, µM (highest dose often 46.1 µM), inactives show at the highest dose activity, negative = less viability, actives largely listed as cytotoxic; 360,000 tested, 1.6% active;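 note: NT is the 2HG producing partner of a matched IDH1 knockdown line; 0% = DMSO-treated cells and -100% = media-only wells without cells; nearly all actives have a fitted effect of over 55% in size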
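Toxicity toward the 2HG-producing NT line was scored as %Activity, normalised to DMSO and no-cell wells, from CellTiter-Glo luminescence after 48 hours' treatment.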
HepG2 viability – kills HepG2 cells in TGF-b inhibitor counter-screen. HepG2 CAGA-GFP viability, ATP luminescence, 18 h. Potency, µM (series often up to 46.1 µM), for the others: at the highest dose activity change, negative = cytotoxicity, most hits filed as cytotoxic. 410,000 tested, 0.76% active
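HepG2 CAGA-GFP cells (1000/well, DMEM with 1% FBS) received compound, then TGF-beta at 500 pg/mL final, and were incubated 18 hours at 37 degrees C. Viability was read by CellTiter-Glo luminescence. Media-only wells were set as complete cell-killing and DMSO as no toxicity.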
TDP1 cell noCPT – qHTS for Inhibitors of human tyrosyl-DNA phosphodiesterase 1 (TDP1): qHTS in cells in absence of CPT; DT40 Tdp1-/- hTDP1 cells, no CPT, ATP luminescence, 48 h; 420,000 tested, 15% active; Potency, µM (titrated, usually from 46.2 µM), without a hit: top-dose activity change, negative = growth inhibition, actives largely listed as inhibitors; note: % is set by controls: 0 for no effect and ±100 for the full control effect; nearly all actives have a fitted effect of over 55% in size
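Stably hTDP1-transfected Tdp1-null chicken DT40 cells were treated with library compounds minus camptothecin and grown for at least 48 hr at 37 °C, after which cellular ATP was quantified by luminescence.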
* hit, by the source's call; ? = inconclusive; / = no result given; [ ] = another dose, or the depositor's remark. Shown are actives, neighbours in structure and some others; about 17% of the full set was active somewhere. Calls come from the whole dose curve; as a rule, active = well fitted curve in the direction sought with a large enough effect; inconclusive = small, poorly fitted or top-dose-only effect, or another doubt; inactive = no such curve, though single readings can be large; an effect the other way counts as inactive or inconclusive. Potency is the fitted concentration of half-maximal effect.

SMILES	DT40 TDP1 CPT	HT1080 IDH1KD tx	TGFb inhibitor	HT1080NT lethal	HepG2 viability	TDP1 cell noCPT
Cc1ccc(C2=NS(=O)(=O)N(C)C(C(=O)NC3CCCCC3)=C2)cc1	-11%	-1%	-1%	1%	-17%	-24%
CCCc1cc(=O)oc2c(C)c(OCC(=O)Nc3ccc(CN4CCOCC4)cc3)ccc12	15µM*	0%	-2%	-4%	-1%	?
COc1ccc(NC(=O)CCCn2cnc3ccccc3c2=O)cc1	10%	-7%	5%	0%	-14%	-4%
CCn1c2ccccc2c2cc(NS(=O)(=O)c3ccccc3C)ccc21	?	?	?	?	11%	21µM*
Nc1ncnc2c1ncn2[C@H]1CC[C@@H](CO)O1	1.6µM*	16%	4%	?	3%	2.9µM*
C=CCn1c(SCC(=O)N2CCN(c3ccccc3)CC2)nc2c([nH]c3ccccc32)c1=O	16µM*	0%	1%	4%	-1%	12µM*
COc1cc2ccccc2cc1C(=O)Nc1ccc(N2CCN(C(=O)C(C)C)CC2)cc1	16µM*	0%	15%	18%	-7%	10µM*
CCOC(=O)[C@]12CCCC=C1N(Cc1ccccc1)C(=O)[C@H](CC(=O)NCC1CCCCC1)C2	?	-11%	/	0%	/	?
COC(=O)CNc1cc(S(=O)(=O)N2CCCCC2)ccc1Oc1ccc(C(=O)OC)cc1	?	-21%	-7%	-9%	-16%	?
Cn1c(=O)c(=O)n(C)c2cc(S(=O)(=O)CCC(=O)Nc3ccccc3C(F)(F)F)ccc21	-12%	-13%	0%	-6%	5%	-4%
CCc1nc2c(OCC(=O)C(C)(C)C)cccn2c1N(C=O)Cc1ccccc1	-2%	10%	-4%	12%	-13%	-6%
CCC(CO)NS(=O)(=O)c1cc(-c2nn(C)c(=O)c3ccccc23)ccc1C (configuration not stated)	?	-9%	14%	-5%	-19%	-29%
CN1CCN(c2nc3ccccn3c(=O)c2C=C(C#N)C#N)CC1	-19%	-6%	0%	11%	-37%	-8%
COc1ccc(CCNC(=O)C2CC(c3ccc([N+](=O)[O-])cc3)=NO2)cc1 (configuration not stated)	6.5µM*	9%	-5%	14%	-17%	?
COc1ccc(NC(=S)NC2CCCCCC2)c(OC)c1	?	3%	?	20%	-49%	23µM*
Cc1noc(C)c1CSc1nc2ccccc2c(=O)n1-c1ccccc1	6.5µM*	9.2µM*	11%	?	1%	5.8µM*
COc1cc(/C=N/NC(=O)c2ccncc2)ccc1OC(=O)c1cc(OC)c(OC)c(OC)c1	8%	-8%	1%	2%	5%	-5%
NS(=O)(=O)c1cccc(NC(=O)CSc2nc3nc(-c4cccs4)cc(C(F)(F)F)c3c(=O)[nH]2)c1	-10%	-18%	4%	-22%	-10%	23%
CSc1cccc(NS(=O)(=O)c2ccc3[nH]cc(C(=O)N4CCCC4)c(=O)c3c2)c1	-1%	/	?	/	-22%	-2%
CC(NC(=O)c1ccc2c(c1)OCO2)C(c1cccs1)N1CCN(c2ccccc2)CC1 (configuration not stated)	?	?	8%	-27%	15%	18µM*
COC(=O)C(NC(=O)c1ccccc1)=C(C)C	18µM*	22%	34%	17%	3%	?
